The values that follow come from paper PMC6707232.

Among the targets are COPS3 (UniProt Q9UNS2); ELOB (UniProt Q15370); COPS7B (UniProt Q9H9Q2).
Common to all, as to experiment: cross-linking mass spectrometry
What all share (conditions): not determined

Chain of UniProt Q9UNS2 (Q9UNS2 whole entry): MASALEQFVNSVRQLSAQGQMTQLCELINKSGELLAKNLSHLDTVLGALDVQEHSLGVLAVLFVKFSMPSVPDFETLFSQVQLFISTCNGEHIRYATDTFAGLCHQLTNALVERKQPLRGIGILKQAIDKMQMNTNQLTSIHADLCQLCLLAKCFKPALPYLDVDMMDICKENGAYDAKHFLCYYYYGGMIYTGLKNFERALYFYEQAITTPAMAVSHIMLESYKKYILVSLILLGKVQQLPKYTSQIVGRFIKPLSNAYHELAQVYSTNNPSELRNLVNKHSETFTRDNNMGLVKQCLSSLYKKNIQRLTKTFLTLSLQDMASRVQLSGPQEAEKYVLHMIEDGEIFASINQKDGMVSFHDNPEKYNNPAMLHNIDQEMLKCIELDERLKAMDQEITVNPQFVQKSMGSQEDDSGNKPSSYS
Chain of COPS2 (P61201 whole entry): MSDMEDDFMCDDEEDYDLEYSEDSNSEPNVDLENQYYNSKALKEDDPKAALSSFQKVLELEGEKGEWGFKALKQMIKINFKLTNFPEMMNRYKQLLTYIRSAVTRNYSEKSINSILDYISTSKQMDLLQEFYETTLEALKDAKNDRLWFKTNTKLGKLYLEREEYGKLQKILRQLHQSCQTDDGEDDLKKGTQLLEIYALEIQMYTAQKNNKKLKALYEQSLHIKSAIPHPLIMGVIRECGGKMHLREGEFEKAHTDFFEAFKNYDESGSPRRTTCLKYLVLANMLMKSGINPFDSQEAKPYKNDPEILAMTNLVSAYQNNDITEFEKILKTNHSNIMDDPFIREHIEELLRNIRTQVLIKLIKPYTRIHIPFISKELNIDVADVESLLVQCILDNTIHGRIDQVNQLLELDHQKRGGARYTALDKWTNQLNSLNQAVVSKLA
Chain of GPS1 (Q13098 whole entry): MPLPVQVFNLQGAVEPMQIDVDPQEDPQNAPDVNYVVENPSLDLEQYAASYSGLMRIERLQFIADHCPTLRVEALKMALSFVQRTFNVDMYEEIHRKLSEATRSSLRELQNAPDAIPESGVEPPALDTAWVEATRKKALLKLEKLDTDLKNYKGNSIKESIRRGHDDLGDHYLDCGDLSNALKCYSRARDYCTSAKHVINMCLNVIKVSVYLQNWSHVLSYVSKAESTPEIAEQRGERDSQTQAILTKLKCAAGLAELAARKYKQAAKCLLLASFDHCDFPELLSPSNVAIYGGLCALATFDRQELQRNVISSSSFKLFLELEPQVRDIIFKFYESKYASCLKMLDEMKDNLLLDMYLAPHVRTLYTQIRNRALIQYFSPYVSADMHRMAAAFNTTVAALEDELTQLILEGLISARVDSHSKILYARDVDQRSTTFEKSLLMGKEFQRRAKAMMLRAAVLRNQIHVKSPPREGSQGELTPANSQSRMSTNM
Chain of UniProt Q9H9Q2 (Q9H9Q2 whole entry): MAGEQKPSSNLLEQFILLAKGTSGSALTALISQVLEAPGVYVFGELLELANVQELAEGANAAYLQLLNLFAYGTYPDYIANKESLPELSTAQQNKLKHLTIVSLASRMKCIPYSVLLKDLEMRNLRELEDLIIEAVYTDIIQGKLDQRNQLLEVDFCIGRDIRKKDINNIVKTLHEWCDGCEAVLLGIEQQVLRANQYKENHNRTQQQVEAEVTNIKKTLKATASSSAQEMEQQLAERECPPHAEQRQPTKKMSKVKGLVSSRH
Chain of UniProt Q15370 (Q15370 whole entry): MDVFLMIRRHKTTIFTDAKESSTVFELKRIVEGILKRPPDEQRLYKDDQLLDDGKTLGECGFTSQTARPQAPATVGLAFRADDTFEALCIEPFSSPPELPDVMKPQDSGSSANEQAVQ

Consider GPS1, Q13098, for which the values for the cross-linked residues result with COPS3 and with ELOB were “K467 - K406” and “K158 - K19”, respectively.
Regarding COPS2, P61201, the cross-linked residues entry with COPS3 is recorded as “K426 - K243”; with COPS7B, “K426 - K199”.
